# Data taken from PubChem BioAssay AID2685 (National Center for Advancing Translational Sciences (NCATS), 2010).
# Out of some 320,000 compounds screened, about 2,100 (0.66%) were called active. Another 53% or so got no clear call; they are omitted. The sample holds actives, similar compounds and a random draw of the others, so the mix is not that of the screen. The call rests on the fitted dose curve; in most records, active means well fitted inhibition curve with a large enough effect in the signal ratio, with a control signal flat (not every such curve was filed as active); inconclusive means small, poorly fitted or top-dose-only effect, or effect the other way, or a change in a side signal; inactive means flat fitted curve, though single readings scatter; the % refers to the signal ratio.
# Assay: qHTS Assay for Lipid Storage Modulators in Drosophila S3 Cells;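 on cell number change: cells counted by Cell Tracker Red CMTPX staining in the red channel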; on lipid storage change, negative = inhibition: on the % scale 0 is the no-effect control and ±100 the full control effect
# Settings: BODIPY lipid droplet fluorescence, 18-24 h, cells fed with added oleic acid; cell number change: measured here: cell count max response; series mostly up to 46.1 µM; lipid storage change, negative = inhibition: at the top concentration
# Excerpt: NIH Molecular Libraries Probe Production Centers Network [MLPCN] NIH Chemical Genomics Center [NCGC] MLPCN Grant: 1 R03 MH085686-01 Assay Submitter (PI): Beller, Mathias; Max-Planck-Institut fur Biophysikalische Chemie NCGC Assay Overview: Storing lipids as a reservoir for energy or the anabolism of elementary metabolites is a common feature of probably all cells and is conserved from bacteria to humans. The universal cellular lipid storage organelle is the so-called lipid storage droplet (LD). Although ubiquitous, LDs share a simple structure composed of a hydrophobic core that harbors the storage lipids, which is shielded by a droplet-specific phospholipid monolayer to which proteins are attached. The current model of LD biogenesis involves an incorporation of the lipid core into the membrane leaflets of the endoplasmic reticulum (ER) followed by a subsequent budding-like maturation of a LD, which ultimately pinches off. Once released, LD volume can increase by localized lipogenesis or fusion of existing droplet. Storage lipids are re-mobilized enzymatically by lipase activity. Lipase regulation in the adipocyte is heavily studied and involves multiple components including catecholamine signaling, the LD-associated proteins Perilipin and comparative gene identification (CGI-58) and at least two lipases named hormone sensitive lipase (HSL) and adipocyte triglyceride lipase (ATGL). LD regulation outside of the adipocyte is poorly understood and only few components are known. However, there is an urgent need to learn more about ectopic fat depots as mislocalized storage of lipids, for example in the liver or muscle, is an eminent health problem associated with insulin resistance or the metabolic syndrome. We developed a laser-scanning cytometer assay to enable 1,536-well screening and combined the results of the small molecules screen with an RNAi database based on lipid storage.
# Triacsin C (Sigma-Aldrich T-4540), an inhibitor of long-chain fatty acyl CoA synthetase that blocks synthesis of triglycerides, was used as a positive control for lipid under-storage. A total of 23 nL of compound solution of different concentrations were transferred to the assay plates using a Kalypsys pin tool equipped with a 1,536-pin array containing 10-nL slotted pins (FP1S10, 0.457-mm diameter, 50.8 mm long; V&P Scientific). One microliter of oleic acid (400 uM) was added, and the plate was lidded with stainless steel rubber gasket lined lids containing pinholes. […] Fluorescence was detected by excitation of the fluorophores with a 488-nm laser on an Acumen Explorer (TTP Lab Tech). The total intensity in channel 2 (500-530 nm) reflected lipid droplet accumulation. Cells were detected using channel 3 (575-640 nm) with 5-um width and 100-um depth filters. The ratio of the number of objects in PMT channel 2 over the number of objects in PMT channel 3 was also calculated. Percent activity was computed relative to an internal control (100% inhibited lipid droplet deposition due to the presence of 20 uM Triacsin C), which was added to 32 wells/plate.
# Potency means the concentration at half of the fitted maximal effect.
Compound,"lipid storage change, negative = inhibition",cell number change,outcome,Potency
Cc1c(OCC(=O)NCC(O)c2ccccc2)ccc2c(-c3ccccc3)cc(=O)oc12 (configuration not stated),,-9.69%,,16.4 µM (active)
CCn1cc(C(=O)NCCCN(CC(C)C)CC(C)C)c(=O)c2cc(S(=O)(=O)N3CCOCC3)ccc21,,21.3%,inactive,
CCC(C(=O)NC1CCCCC1)n1c(SCc2cccc(C)c2)nc2ccncc21 (configuration not stated),19.5% (inactive),-1.51%,,
Cc1noc(C)c1COc1ccc(C(=O)NCCc2ccc(S(N)(=O)=O)cc2)cc1,23% (inactive),9.63%,,
CCC1CN(C(=O)N2CCC(C(=O)NCCc3ccccc3OC)CC2)c2ccccc2O1 (configuration not stated),,13.3%,,6.51 µM (active)
CCOc1ccc2ccccc2c1/C=N/NC(=O)c1ccncc1,,6.87%,inactive,
Cn1cc(S(=O)(=O)N2CCOCC2)cc1C(=O)Nc1cccc(Cl)c1,,-6.63%,,7.31 µM (active)
CCN1C(=O)[C@H]2[C@@H](c3ccc(-c4ccccc4)cc3)N3CCCC[C@@]3(C(=O)OC)[C@H]2C1=O,13.3% (inactive),,,
CCCn1c(-c2ccccc2)nc2c(=O)n(C)c(=O)[nH]c21,-1.42% (inactive),-15.6%,,
O=C(CC(=O)N/N=C/c1ccccc1)NCc1ccccc1,10.4% (inactive),2.89%,,
COc1ccccc1C(=O)Nc1ccc(Br)cc1C,7.89% (inactive),6.15%,,
CCNCc1cc(Br)c(OCC(=O)Nc2ccccc2)c(OC)c1,7.44% (inactive),1.4%,,
Cc1cc(=O)n2nc(N3CCCC(C(=O)NCc4ccccc4)C3)sc2n1 (configuration not stated),14.6% (inactive),-4.61%,,
CN1CCN(Cc2nc(N)nc(Nc3ccc4c(c3)OCCO4)n2)CC1,1.73% (inactive),-0.153%,,
O=C1C2C(C(=O)N1CCc1ccccc1)C1C=CC2C12CC2 (configuration not stated),,-11.6%,,23.1 µM (active)
COc1ccc(C)cc1NC(=O)NCCC1=CCCCC1,,,inactive,
COC(=O)C(C)N(c1ccc(C)cc1)S(=O)(=O)c1c(C)[nH]c(=O)[nH]c1=O (configuration not stated),,6.83%,,25.9 µM (active)
CCOc1ccccc1CN1CCNC(=O)C1CC(=O)NCCc1ccccn1 (configuration not stated),-15.3% (inactive),-15.8%,,
COc1ccccc1NS(=O)(=O)c1cccc(C(=O)NCC2(N(C)C)CCCCC2)c1,27.8% (inactive),16.3%,,
CC(O)CNC12CC3CC(CC(C3)C1)C2 (configuration not stated),-12.7% (inactive),,,
CC(C)N(Cc1nnc(-c2ccc(Cl)cc2)o1)C(=O)c1cc2ccccc2o1,11.5% (inactive),-8.15%,,
Cc1ccccc1-n1nc(C)c2cc(C(=O)N3CCOCC3)sc21,0.853% (inactive),4.65%,,
COc1ccc(N2CCN(C(=O)COC(=O)/C=C/c3ccc(OC(F)F)cc3)CC2)cc1,12.6% (inactive),,,

Compound,"lipid storage change, negative = inhibition",cell number change,outcome,Potency
O=C(CSc1ccccc1)Nc1nnc(C2CC2)s1,,6.15%,inactive,
CCc1ncc(CN2CCCC(C(=O)Nc3cccc(-c4ccc(F)cc4)c3)C2)cn1 (configuration not stated),,-24.6%,,20.6 µM (active)
COc1ccc(S(=O)(=O)NCC2CCCO2)cc1NC(=O)c1ccccc1F (configuration not stated),,-5.13%,,25.9 µM (active)
O=C(c1ccncc1)N1CCN(C2CCCCC2)CC1,-5.89% (inactive),9.31%,,
CC(C)(C)c1ccc(/C=C/C(=O)O)s1,-12.3% (inactive),0.873%,,
CN(C(=O)CSc1nc2ccccc2[nH]1)C1CCS(=O)(=O)C1 (configuration not stated),,-2.26%,inactive,
COc1ccc(NC(=O)CCN2CCCCCC2)cc1,,-0.671%,inactive,
CNC(=O)Cn1c(C)cc(=O)c2cccc(C)c21,10.6% (inactive),13.3%,,
Cc1cnc(C(=O)OCc2c(C)cc(C(C)(C)C)cc2C)cn1,-22.9% (inactive),3.78%,,
CC(C)(C)NC(=O)NC(=O)COC(=O)Cn1c(C(F)(F)F)nc2ccccc21,,-8.07%,,5.17 µM (active)
CN(C)c1cccc(C(=O)Nc2nc3ccccc3[nH]2)c1,,-3.6%,,14.6 µM (active)
COc1cc(OC)c2ccc(=O)oc2c1C(CCN1CCCC1)c1ccc(N(C)C)cc1 (configuration not stated),0.139% (inactive),0.759%,,
c1ccc(-c2nnc(-c3ccccc3)o2)cc1,-1.7% (inactive),0.828%,,
Cc1ccccc1/C=C/c1cc[n+](C)cc1,5.44% (inactive),,,
Cc1ccc(/C=N/NC(=O)c2ccco2)s1,17.2% (inactive),-9.87%,,
CC1CCN(CCCCOc2ccccc2F)CC1,0.309% (inactive),12.3%,,
CCCCCC(=O)Nc1cc(N(C)C)nc2ccccc12,,6.14%,inactive,
CCC(C)Sc1ccc(-c2nc3ccc(C)cn3c2NC2CCCCC2)cc1 (configuration not stated),15.5% (inactive),-1.01%,,
COc1cccc(/C=C/C(=O)OCC(=O)Nc2cc(C(F)(F)F)ccc2Cl)c1,12.8% (inactive),1.22%,,
CC(=O)c1ccc(OCc2cc(C(=O)N(C)Cc3cc(C)no3)no2)cc1,,-2.95%,inactive,
CN(C)S(=O)(=O)c1ccc(C(=O)NCCSc2ccc(Br)cc2)cc1,19% (inactive),20%,,
COc1ccc(-c2cc(C(=O)c3c(N)n(C)c(=O)n(C)c3=O)c3ccccc3n2)cc1,15.1% (inactive),0.639%,,
CCn1cc(/C=N/O)c(C)n1,7.49% (inactive),7.41%,,
